Source: PubChem BioAssay
HUVEC tox IL1B: toxic to HUVEC cells under IL-1B stimulation; HUVEC cell count loss, Hoechst imaging, IL-1B stimulated; cell count reduction, % at 2 µM; 94,000 compounds, 0.41% hits; AID 845;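 active = cell count reduction more than 3 SD above the screen-wide mean, cut at about 70% in these data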;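 also: normalized per plate to untreated control cells as the no-loss baseline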
IL1B NFkB pot: enhances IL-1B driven NFkB nuclear translocation. HUVEC IL-1B NFkB p65 nuclear translocation imaging. activation, % at 2 µM. 94,000 compounds, 0.3% hits. AID 819;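 active = activation above 40%, about the mean plus 3 SD, also judged a hit on visual image review; inconclusive = activation above 40% but not a hit on visual review; inactive = activation not above 40% and no visual hit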;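 also: percent activation is computed from the nuclear over cytoplasmic p65 intensity ratio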
Cav32 inh: inhibitors of human Cav3.2 T-type calcium channel. O95180. Cav3.2-expressing cells, Fluo-4 calcium fluorescence FDSS; hits give low values. B-score at 10 µM. 100,000 compounds, 4% hits. AID 449739;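 active = single-dose well whose peak fluorescence ratio is a statistical outlier from its plate by either plate-standardised score or position-corrected B-score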
Target sequence (O95180 whole entry, looked up): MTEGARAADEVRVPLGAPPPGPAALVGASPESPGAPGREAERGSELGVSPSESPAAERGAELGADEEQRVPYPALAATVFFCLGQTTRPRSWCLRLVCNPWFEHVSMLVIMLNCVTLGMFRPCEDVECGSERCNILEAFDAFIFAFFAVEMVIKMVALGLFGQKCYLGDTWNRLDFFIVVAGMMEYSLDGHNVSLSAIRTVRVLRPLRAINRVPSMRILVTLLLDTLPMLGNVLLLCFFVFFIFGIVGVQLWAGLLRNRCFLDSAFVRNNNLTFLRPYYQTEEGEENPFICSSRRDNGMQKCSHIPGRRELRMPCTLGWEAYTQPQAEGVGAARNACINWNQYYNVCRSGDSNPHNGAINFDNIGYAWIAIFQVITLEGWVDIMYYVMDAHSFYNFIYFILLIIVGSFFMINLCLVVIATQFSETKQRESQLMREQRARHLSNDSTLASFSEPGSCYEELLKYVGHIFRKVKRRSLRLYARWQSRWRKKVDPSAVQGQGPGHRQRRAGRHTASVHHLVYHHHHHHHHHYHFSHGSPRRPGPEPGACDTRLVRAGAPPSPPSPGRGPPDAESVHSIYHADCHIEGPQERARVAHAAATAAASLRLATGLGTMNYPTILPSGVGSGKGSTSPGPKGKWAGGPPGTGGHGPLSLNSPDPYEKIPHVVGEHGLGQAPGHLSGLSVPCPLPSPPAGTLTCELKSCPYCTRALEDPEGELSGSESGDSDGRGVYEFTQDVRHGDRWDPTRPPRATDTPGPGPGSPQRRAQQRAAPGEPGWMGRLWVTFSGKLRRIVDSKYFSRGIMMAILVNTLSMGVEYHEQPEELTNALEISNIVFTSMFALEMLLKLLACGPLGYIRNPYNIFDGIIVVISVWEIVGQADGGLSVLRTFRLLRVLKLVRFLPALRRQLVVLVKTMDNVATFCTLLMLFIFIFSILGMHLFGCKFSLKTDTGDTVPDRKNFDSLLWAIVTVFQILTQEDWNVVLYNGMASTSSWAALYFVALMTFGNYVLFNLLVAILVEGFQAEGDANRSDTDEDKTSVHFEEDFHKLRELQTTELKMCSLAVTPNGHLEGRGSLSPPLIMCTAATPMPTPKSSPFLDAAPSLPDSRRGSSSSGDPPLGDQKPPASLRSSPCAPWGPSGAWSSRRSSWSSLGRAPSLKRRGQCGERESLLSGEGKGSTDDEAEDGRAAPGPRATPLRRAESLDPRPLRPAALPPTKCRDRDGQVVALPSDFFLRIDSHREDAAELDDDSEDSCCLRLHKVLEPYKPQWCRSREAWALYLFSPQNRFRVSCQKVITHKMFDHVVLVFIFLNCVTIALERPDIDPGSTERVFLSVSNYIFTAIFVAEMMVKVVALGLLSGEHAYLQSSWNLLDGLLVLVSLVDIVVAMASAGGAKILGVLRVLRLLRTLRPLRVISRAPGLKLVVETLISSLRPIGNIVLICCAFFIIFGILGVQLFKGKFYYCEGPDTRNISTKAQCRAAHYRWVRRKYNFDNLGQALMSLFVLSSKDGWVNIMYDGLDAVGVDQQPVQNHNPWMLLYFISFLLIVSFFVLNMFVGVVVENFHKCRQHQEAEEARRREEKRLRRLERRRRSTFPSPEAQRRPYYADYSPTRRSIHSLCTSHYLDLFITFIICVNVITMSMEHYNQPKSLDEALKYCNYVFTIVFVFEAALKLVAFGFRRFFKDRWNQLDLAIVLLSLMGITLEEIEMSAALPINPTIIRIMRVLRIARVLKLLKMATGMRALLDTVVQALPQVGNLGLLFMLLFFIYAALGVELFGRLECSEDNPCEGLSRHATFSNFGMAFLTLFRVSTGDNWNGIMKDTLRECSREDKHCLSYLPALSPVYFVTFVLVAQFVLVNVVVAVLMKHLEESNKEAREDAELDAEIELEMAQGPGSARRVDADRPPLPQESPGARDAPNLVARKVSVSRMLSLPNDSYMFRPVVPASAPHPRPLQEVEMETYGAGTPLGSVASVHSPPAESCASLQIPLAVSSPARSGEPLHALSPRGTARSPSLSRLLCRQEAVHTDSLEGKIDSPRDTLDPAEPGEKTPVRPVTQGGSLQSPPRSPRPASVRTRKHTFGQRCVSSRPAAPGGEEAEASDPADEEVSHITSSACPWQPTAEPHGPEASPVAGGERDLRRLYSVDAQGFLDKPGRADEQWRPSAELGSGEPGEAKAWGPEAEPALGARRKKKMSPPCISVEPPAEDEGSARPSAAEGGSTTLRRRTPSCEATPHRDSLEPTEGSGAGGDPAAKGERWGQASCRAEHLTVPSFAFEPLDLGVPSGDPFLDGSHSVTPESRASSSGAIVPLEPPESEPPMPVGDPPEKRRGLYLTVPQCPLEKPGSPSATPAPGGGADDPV
IL1B NFkB inh: blocks IL-1B driven NFkB nuclear translocation in HUVEC cells; HUVEC IL-1B NFkB p65 nuclear translocation imaging; inhibition, % at 2 µM; 94,000 compounds, 0.43% hits; AID 796;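 active = inhibition above about 30% together with a positive call from visual inspection of the well image, limit read from the data; inconclusive = inhibition above a set limit but visual check negative; inactive = inhibition not above a set limit, visual check negative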;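 also: nuclear over cytoplasmic p65 intensity ratio measured by imaging; 0% = IL-1B stimulated DMSO wells and 100% = unstimulated DMSO wells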
An asterisk follows results filed as active; ? = inconclusive; . = no result given. This is a sample that favours compounds with a hit; in the whole collection about 4.4% have one here.

SMILES | HUVEC tox IL1B | IL1B NFkB pot | Cav32 inh | IL1B NFkB inh
CC(=O)N1CCC(N(C(=O)Nc2c(F)cccc2F)C(C)C)CC1 | 8 | -4 | 0.25 | 4
CCN(CCNC(=O)Cn1cc2c(n1)CCCC2)c1ccccc1 | . | . | -0.38 | .
CCc1nc(N2CCN(Cc3ccc4c(c3)OCO4)CC2)c2oc3ccccc3c2n1 | -23 | -5 | 0.042 | 5
CCOCCOC(=O)C1=C(C)NC2=C(C(=O)CC(c3cccs3)C2)C1c1ccsc1 (stereo not drawn) | -22 | 1 | -0.94 | -1
Oc1ccccc1-c1nc2cnccn2c1Nc1ccc2c(c1)OCCO2 | . | . | -2.8 | .
CCOC(=O)c1c(NC(=O)CSc2nnc(CNc3ccc(F)cc3)o2)sc(C)c1C | 0 | -1 | -4.6* | 1
O=C(Nc1cccc(F)c1)C1CC(=O)N(c2ccc(Cl)cc2)C1 (stereo not drawn) | -42 | 14 | -5.8* | -14
CC(CS(=O)(=O)c1ccc2ccccc2c1)N1CCN(C2CCCCC2)CC1 (stereo not drawn) | -41 | 8 | . | -8
CC1=CC(C)(C)N2C(=O)C3(C(C#N)=C(N)Oc4cc(O)ccc43)c3cccc1c32 (stereo not drawn) | -26 | 19 | -6.2* | -19
C=CCn1c(SCC(=O)OC)nc2sc3c(c2c1=O)CCN(C)C3 | -7 | 8 | 1.4 | -8
COc1cc(N(C)C)c(NC(C)=O)cc1C(=O)O | 85* | 10 | -0.29 | -10
O=C(c1ccc(F)cc1)N1CCCCC(Sc2nnc3ccccn23)C1=O (stereo not drawn) | -12 | -30 | 1.9 | 30*
CCOC(=O)CC(=O)CSc1nc2sc(C)cc2c(=O)n1Cc1ccco1 | 4 | -9 | 0.26 | 10
O=C(CCn1c(=O)oc2ccccc21)N1CCN(c2ccccc2Cl)CC1 | -25 | 13 | -4* | -13
CCOc1ccccc1NC(=O)c1ccccc1-c1nc(-c2ccccc2OC)no1 | -7 | 8 | -4.7* | -8
CSc1nsc(SC)c1C(=O)N1CCN(S(=O)(=O)c2ccc(C)cc2)C1C(C)C (stereo not drawn) | 10 | 33 | -5.1* | -33
CC(C)(C)/C(O)=C(/C#N)c1nc2ccccc2[nH]1 | 18 | 8 | . | -8
CCC(COC(=O)Nc1cccc(C)c1)NC(=O)OCC(C)C (stereo not drawn) | -6 | 0 | -4.7* | 0
CCN(CC)S(=O)(=O)c1cccc(NC(=O)C2SC(=Nc3ccc(C)cc3C)C(C(=O)NC(C)COC)=C2N)c1 (stereo not drawn) | 4 | 9 | -8.6* | -9
Cc1nn(-c2ccccc2)c(N2CCCC2)c1/C=N/n1cnc2scc(-c3ccccc3)c2c1=O | -1 | 5 | -5.6* | -5
CCCCOC(=O)c1c(C)oc2ccc(NS(=O)(=O)c3ccc4c5c(cccc35)C(=O)N4)cc12 | -16 | -5 | -5.8* | 5
COc1ccc(S(=O)(=O)NCc2ccc3c(c2)OCO3)cc1C | 6 | -5 | -1.9 | 5
CC1Cc2ccccc2N1C(=O)c1cc2sccc2n1Cc1ccc(F)cc1 (stereo not drawn) | 24 | 9 | -5.6* | -9
Cc1nc2cc(CC(=O)O)ccc2o1 | -18 | 6 | 0.83 | -6
Cc1ccccc1CNC(=O)c1ccccc1 | -23 | -1 | -0.28 | 1
SMILES | HUVEC tox IL1B | IL1B NFkB pot | Cav32 inh | IL1B NFkB inh
O=C(COC(=O)C1c2ccccc2Oc2ccccc21)Nc1ccc2c(c1)OCO2 | -22 | 2 | -4.3* | -2
CCCCOc1ccc(-c2nnn(CC(=O)Nc3ncc(CC(=O)OCC)s3)n2)cc1 | -2 | 1 | -2.4 | -1
COc1ccc(-c2nnn(CC(=O)NCCc3c[nH]c4ccccc34)n2)cc1OC | -25 | -4 | -1.8 | 4
O=C(NCc1ccco1)C(c1ccco1)N(C(=O)Cn1nnc2ccccc21)c1ccc2c(c1)CCC2 (stereo not drawn) | -20 | 33 | -4.3* | -33
CCc1c(C)sc2nc(C(C)C)nc(SCC(=O)N3CCc4ccccc4C3)c12 | -21 | 5 | 0.27 | -5
C(=C\c1ccccc1)/CSc1nnc(-c2cnccn2)n1Cc1ccco1 | 4 | 11 | -3.5* | -11
Cc1ccc2nc(N3C(=O)C(O)=C(C(=O)c4ccco4)C3c3cccs3)sc2c1 (stereo not drawn) | -18 | -11 | -3.1* | 11
O=C1CC(N2CCN(c3ccccn3)CC2)C(=O)N1CC(c1ccccc1)c1ccccc1 (stereo not drawn) | 47 | 17 | -6.3* | -17
Cc1ccc(-c2nnc(-c3ccccc3)o2)cc1 | 10 | -72 | -0.71 | 72*
COCCNC(=O)CN(c1ccc(C)cc1)S(=O)(=O)c1ccccc1 | -26 | 1 | 0.56 | -1
CCc1ccc(-c2nc(CN3CCC(C(=O)NCCN(CC)c4ccccc4)CC3)c(C)o2)cc1 | -4 | 5 | -7.5* | -5
O=C(CCC1CCCCC1)Nc1c2c(nn1-c1ccc(F)cc1)CS(=O)C2 (stereo not drawn) | 76* | -5 | -1.1 | 5
FC(F)(F)C1=CC(c2ccccc2)=NCCN1 | -11 | -5 | 0.59 | 5
CCCCNC(=O)CS(=O)Cc1nc(-c2ccc(C)cc2)oc1C (stereo not drawn) | 7 | 3 | -2.4 | -3
CSc1nc(Cl)cc(N(CCO)CCO)n1 | 10 | 9 | -0.25 | -9
COCCNC(=O)Cn1cnc2c1c(=O)n(C)c(=O)n2C | -103 | 13 | -5.3* | -13
C/C=C(/C)C(=O)Nc1cccc(C2=NOC3(C2)C[C@@H](C(N)=O)N(C(=O)/C=C/CC)C3)c1 (stereo partly drawn) | . | . | 0.37 | .
CCN(Cc1ccccc1)Cc1cccc([N+](=O)[O-])c1 | 56 | -7 | -0.54 | 7
COc1ccc(/C(O)=C2/C(=O)C(=O)N(CCN(C)C)C2c2ccc(OC)c(OC)c2)c(C)c1 (stereo not drawn) | 8 | -39 | 0.11 | 39*
CC(C)(C)OC(=O)N1CCC[C@H]1c1nnc(SCc2c(Cl)cccc2Cl)o1 | -4 | 11 | -6.8* | -11
COc1ccc(C(=O)OCC(=O)NCc2ccco2)cc1S(=O)(=O)N1CCN(c2cccc(Cl)c2)CC1 | -8 | -7 | -7.4* | 7
COCCN(CC(=O)NCc1ccccc1)C(=O)CCC(=O)Nc1nccs1 | 2 | 41* | . | -41
Cc1ccc(/C=N\NC(=O)Cn2c(C)nc3ccccc32)o1 | . | . | 1.2 | .
O=C(/C(=C/c1ccccc1)c1ccccc1)N1CCCCC1 | 0 | -2 | -2.2 | 2
O=C(Nc1ccc2nc(-c3ccccc3)oc2c1)c1ccco1 | -39 | 40* | -0.4 | -40
CC(=O)Nc1nc2ccccc2n1CCOc1ccccc1 | -12 | 9 | -0.8 | -9
CC(C)NS(=O)(=O)c1ccc(OCC(=O)Nc2cccc3ccccc23)cc1 | -9 | 21 | -3.6* | -21
CCc1ccc2[nH]c(O)c(N=Nc3nc(-c4ccccc4)cs3)c2c1 | -2 | -7 | -0.31 | 7
COc1cc(/C=C/C(=O)Nc2cc(C(F)(F)F)ccc2Cl)cc(OC)c1OC | -80 | 4 | -5.2* | -4
COc1ccc(N2CCN(C(c3cccc(OC)c3OC)c3nnnn3C3CCCC3)CC2)cc1 (stereo not drawn) | -3 | 9 | -5.4* | -9
